Here are results for 112 compounds from PubChem BioAssay AID488969 (Vanderbilt High Throughput Screening Facility, 2010).

In all, about 110,000 compounds were measured (“z-score”: median about -0.1, highest 2% from about 2 on). The entries come from a sample that favours the highest values as a whole. Active and inactive are the calls of the source.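 How the source made its calls: active means z-score in the third read window above 3 or below -3; inactive means the rest.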

In the assay the target is Metabotropic glutamate receptor 8 (Rattus norvegicus) (UniProt P70579). Kind of assay: rat mGluR8 modulators via GIRK flux, primary screen, cell-based, thallium flux, HTS (AID 488969). To be noted: HEK293 rat mGluR8, GIRK (G protein-gated inwardly rectifying potassium channel) thallium flux, FluoZin2; at 10 µM; stronger effect = higher value; submaximal glutamate (EC20) added with thallium.
Metabotropic glutamate receptor 8 (Rattus norvegicus), sequence (P70579 whole entry, looked up): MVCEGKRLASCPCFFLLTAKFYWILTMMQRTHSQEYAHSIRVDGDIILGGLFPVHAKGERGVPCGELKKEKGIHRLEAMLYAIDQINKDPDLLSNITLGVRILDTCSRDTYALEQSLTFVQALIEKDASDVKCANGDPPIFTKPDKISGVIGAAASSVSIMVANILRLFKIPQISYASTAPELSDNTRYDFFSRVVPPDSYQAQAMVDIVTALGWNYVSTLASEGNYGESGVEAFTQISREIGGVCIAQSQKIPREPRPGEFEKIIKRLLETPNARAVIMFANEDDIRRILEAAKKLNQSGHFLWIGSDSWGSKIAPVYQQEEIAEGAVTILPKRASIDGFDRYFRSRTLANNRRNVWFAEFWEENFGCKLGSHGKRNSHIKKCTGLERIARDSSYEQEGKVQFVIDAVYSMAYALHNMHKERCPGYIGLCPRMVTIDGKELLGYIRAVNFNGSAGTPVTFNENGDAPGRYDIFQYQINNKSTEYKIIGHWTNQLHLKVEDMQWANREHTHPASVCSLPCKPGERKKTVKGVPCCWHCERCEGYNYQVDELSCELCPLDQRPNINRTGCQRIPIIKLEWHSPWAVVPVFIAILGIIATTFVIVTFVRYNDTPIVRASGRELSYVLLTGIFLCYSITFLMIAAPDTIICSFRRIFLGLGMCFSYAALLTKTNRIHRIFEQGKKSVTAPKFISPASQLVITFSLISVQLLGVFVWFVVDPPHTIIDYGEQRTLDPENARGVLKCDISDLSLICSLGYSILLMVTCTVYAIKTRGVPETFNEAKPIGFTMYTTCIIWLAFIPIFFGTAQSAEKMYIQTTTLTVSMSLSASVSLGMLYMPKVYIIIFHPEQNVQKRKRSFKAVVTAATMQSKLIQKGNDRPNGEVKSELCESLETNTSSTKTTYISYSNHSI
With `CSc1ccc(N2CCN(CCCNC(=O)Nc3ccccc3F)CC2)cc1`, the z-score turned out to be 0.699.

Compound `Cn1c(=O)oc2cc(S(=O)(=O)NCCN3CCN(c4ccccc4F)CC3)ccc21` showed a z-score of -0.14.

`S=C(NCCc1ccccc1)Nc1ccc(Br)cc1`: the z-score is 0.268.

In turn, `COc1ccc2nc(NC(=O)CN(c3ccc(C)cc3)S(=O)(=O)c3c(C)nn(C)c3C)sc2c1` came in with a z-score of 0.03.

Compound `COc1ccccc1NC(=O)c1cc(Cl)ccc1NC(=O)c1ccco1` registered a z-score of 0.52.

Regarding `Cc1ccccc1OCC(=O)NC(=S)Nc1ccc(N2CCOCC2)c(Cl)c1`, the z-score was 0.328.

As for `O=C(NC(=S)Nc1cccc(Cl)c1N1CCCCC1)c1ccco1`, the z-score is 5.38 (active).

Compound `CCOc1ccccc1C(=O)N(Cc1ccccc1)Cc1cc2cc3c(cc2[nH]c1=O)OCCO3` yielded a z-score of 0.283.

Consider `O=C(Nn1c(SCc2ccccc2F)nc2ccsc2c1=O)c1ccccc1`, for which the z-score was found to be -0.0125.

Compound `COc1ccc(OC)c(N=c2oc3cc(O)ccc3cc2C(N)=O)c1` had a z-score of 1.99.

`Cc1cc(N2CCOCC2)nc2ccc(NC(=O)CCC(=O)N3CCCCC3)cc12` gave a z-score of -0.00221.

On to `CCC(C)c1ccccc1NC(=O)COC(=O)c1ccc2[nH]c3c(c2c1)CCCC3` (configuration not stated), for which the z-score is -0.0793.

Consider `COc1ccc(C)cc1NC(=O)c1ccccc1NS(=O)(=O)c1cccc2cccnc12`, for which the z-score was found to be 2.02.

In the case of `COc1ccc(NS(=O)(=O)c2ccc(Br)s2)cc1OC`, the z-score was 2.11.

In the case of `Cc1ccc2nc(NC(=S)NC(=O)c3cccs3)sc2c1`, the z-score is 4.64 (active).

`COc1ccc(CCNC2=NCC(C)S2)cc1` (configuration not stated) yielded a z-score of 0.0523.

In turn, `O=C(NCc1cc(C(F)(F)F)cc(C(F)(F)F)c1)C1CC(c2c(Cl)cccc2Cl)=NO1` (configuration not stated) registered a z-score of -0.111.

Take `COc1ccccc1N1CCSC1C(N)=O` (configuration not stated): the z-score is 0.0543.

`O=C(Nc1ccccc1)N1CCc2ccccc21`: the z-score was -0.39.

Consider `CCCNC(=O)CS(=O)(=O)Cc1nc(-c2cccc(OC)c2)oc1C`, for which the z-score stood at 0.16.

Take `O=C(Oc1ccc(Br)cc1C(=S)N1CCCC1)c1ccccc1Cl`: the z-score stood at -0.0754.

The compound `O=C(COC(=O)COc1ccccc1Cc1ccccc1)Nc1cccnc1Cl` yielded a z-score of -0.941.

Take `COc1ccccc1NC(=O)c1sc2nc(-c3ccco3)ccc2c1N`: the z-score was found to be 0.132.

For `COC(=O)c1ccc(C(C(=O)NCc2ccccc2)N(Cc2cccs2)C(=O)c2cnccn2)cc1` (configuration not stated), the z-score is -0.245.

As to `CC12CCC(C(=O)N(c3ccccc3Cl)C1=O)C2(C)C` (configuration not stated), the z-score was 0.208.

For `COc1cccc(C2C(C(N)=O)=C(C)Nc3nc(-c4cccc(Cl)c4)nn32)c1` (configuration not stated), the z-score is -0.342.

Turning to `Cc1cc(N2C(=O)CC(Cc3ccccc3)C2=O)no1` (configuration not stated), the z-score was -0.0586.

In turn, `S=c1[nH]nc(-c2ccncc2)n1/N=C/c1ccccc1` had a z-score of -0.00784.

`O=C(CSCc1ccc(Br)cc1)N=Nc1c(O)[nH]c2ccccc12` displayed a z-score of 2.84.

Turning to `N=c1n(CCN2CCCCC2)c2ccccc2n1CC(O)c1cccc(Br)c1` (configuration not stated), the z-score is 0.566.

Compound `CN(C)/C=C1\C(=O)Nc2ccccc21` yielded a z-score of -0.00898.

In turn, `Cc1onc(-c2ccccc2)c1C(=O)NCCc1ccc(Cl)cc1` displayed a z-score of 0.00877.

On to `O=C(COC(=O)c1ccco1)Nc1nc2ccccc2s1`, for which the z-score amounted to 0.111.

As to `Cc1cc(C)c(Cn2cnc(-c3ccc([N+](=O)[O-])cc3)c2)c(C)c1`, the z-score was -0.0263.

Consider `CCOC(=O)c1cnn2c1[nH]c(=O)c1ccccc12`, for which the z-score amounted to 1.54.

The compound `O=C(CCc1ccccc1)N1CCN(c2ccccn2)CC1` returned a z-score of -0.254.

For the compound `O=C(CN1C(=O)c2ccccc2C1=O)Nc1ccc2c(c1)OCO2`, the z-score is -0.335.

Regarding `CC(c1ccc(F)cc1)n1c(-c2ccc3ccccc3n2)n[nH]c1=S` (configuration not stated), the z-score was 6.84 (active).

`CN1CCN(C(=S)Nc2cccc(C(F)(F)F)c2)CC1` had a z-score of -0.213.

The compound `CN(C)c1cccc(C(=O)Nc2ccc(N3CCOCC3)cc2)c1` yielded a z-score of -0.0628.

`Cc1ccc(-n2c(Cc3cccn3C)nnc2SCC(=O)NC2CCCCC2)cc1` returned a z-score of 0.061.

`O=C(/C=C/c1ccccc1)N1CCC(c2ccccc2)C1` (configuration not stated): the z-score is -0.0939.

`CCOC(=O)CN1NC2(CCCCC2)NC1=S` registered a z-score of 0.284.

Compound `CC1CC(C)CN(c2ncnc3c2cnn3Cc2ccc(Cl)cc2)C1` (configuration not stated) returned a z-score of -0.714.

In the case of `Cc1cc(C(=O)NNC(=S)NCC(C)C)cs1`, the z-score was 0.377.

For the compound `Cc1c(Br)c([N+](=O)[O-])nn1C(C)C(=O)NCc1cccs1` (configuration not stated), the z-score was -0.152.

`Cc1ccnc(N2CCC(C(=O)NNC(=O)COc3cccc4ccccc34)CC2)n1` returned a z-score of 0.336.

Regarding `Cc1occc1C(=O)Nc1ccccc1NC(=O)c1ccoc1C`, the z-score was 0.13.

In the case of `CN(C)S(=O)(=O)c1ccc(C(=O)Nc2nnc(-c3ccc4c(c3)CCCC4)o2)cc1`, the z-score is 5.8 (active).

Turning to `Cc1c(C(=O)NC(=S)Nc2ccccc2N2CCCC2)cccc1[N+](=O)[O-]`, the z-score was 3.83 (active).

In turn, `Cc1ccc(Cl)c2c1NC(=O)C2(O)CC(=O)c1ccc(F)cc1` (configuration not stated) showed a z-score of -0.203.

On to `O=C1CCCN1c1ccc(S(=O)(=O)NCCc2ccc(Cl)cc2)cc1`, for which the z-score was 0.203.

`C/C(N)=C(/C#N)C(=O)CSc1nc2ccccc2c(=O)n1CCCO` had a z-score of -0.389.

As to `O=c1[nH]c(SCCOc2ccccc2)nc2ccccc12`, the z-score is -0.359.

In the case of `COc1cc(S(=O)(=O)N2CCOCC2)ccc1NC(=O)COC(=O)CC12CC3CC(CC(C3)C1)C2`, the z-score was 0.016.

`COc1cc(C(=O)Nc2ccc(Oc3ncnc4sc(-c5ccccc5)cc34)cc2)cc(OC)c1OC` had a z-score of 0.344.

Consider `Cc1ccc(SCCNC(=O)c2ccccc2C)cc1`, for which the z-score was -0.0405.

The compound `C=CCNC(=O)c1ccc(Cl)cc1Cl` returned a z-score of 0.206.

Consider `COc1ccc(OCC(=O)O/N=C(\N)Cc2ccc(Cl)cc2Cl)cc1`, for which the z-score is 0.353.

For `CCCCc1c(O)nc(SCC(=O)N2CCOCC2)[nH]c1=O`, the z-score was 0.0929.

`O=C1CC(N2CCN(Cc3ccccc3)CC2)C(=O)N1c1ccc2c(c1)OCCO2` (configuration not stated): the z-score is -0.057.

`Cc1ccc(/C=C/C(=O)C2C(=O)c3ccccc3C2=O)cc1`: the z-score amounted to 0.871.

In the case of `Cn1cnnc1SC(C(=O)Nc1ccc(F)cc1)c1ccccc1` (configuration not stated), the z-score is -0.0653.

For `COc1cc2c(=O)n(CCCN3CCOCC3)c(=S)[nH]c2c(OC)c1OC`, the z-score is 2.07.

On to `CCOC(=O)c1c(NC(=O)c2ccccc2C)sc2c1CC(C)(C)OC2`, for which the z-score was found to be -0.332.

On to `O=C(Nc1nc(=S)ss1)c1ccc(Cl)cc1Cl`, for which the z-score is 4.46 (active).

Compound `C[N+]1(CC2COC3(CCCCC3)O2)CCCC1` (configuration not stated) had a z-score of -0.214.

`COc1ccccc1N1CCN(C(=O)CCCN2C(=O)c3cccc4cccc(c34)C2=O)CC1`: the z-score turned out to be -0.334.

With `O=C(CSc1ncnc2c1oc1ccccc12)NCC1CCCO1` (configuration not stated), the z-score was found to be -0.215.

`Cc1cc(C)n2nc(C(=O)OCC(=O)c3cc(C)n(C)c3C)nc2n1` came in with a z-score of -0.164.

Compound `CCCOc1ccc(N2C(=O)CC(SC(=NC)Nc3ccc(F)cc3)C2=O)cc1` (configuration not stated) came in with a z-score of -0.0553.

`O=C(NNC(=S)Nc1cccc(C(F)(F)F)c1)c1ccccc1Cl` displayed a z-score of 0.86.

In turn, `CCOC(=O)c1ccc(Nc2ncnc3nc[nH]c23)cc1` returned a z-score of -0.0179.

`CNC(=O)C1CC(=O)N(c2ccc(C)cc2)C1` (configuration not stated) had a z-score of 0.338.

Consider `O=C(Nc1nncs1)C1COc2ccccc2O1` (configuration not stated), for which the z-score was found to be 0.542.

`C=CCN1C(=O)C2C(C(=O)NC3CCCCC3)C3C=CC2(O3)C1C(=O)NC1CCCC1` (configuration not stated) registered a z-score of -0.014.

On to `COC(=O)Nc1nnc(Cc2ccc(Cl)cc2)s1`, for which the z-score was found to be 2.4.

Turning to `CCC(=O)NC(=S)Nc1ccc(NC(=O)c2ccc(OC)cc2)cc1`, the z-score is -0.111.

In turn, `Cc1ccc(N/C(SCc2ccccc2C)=C(/C#N)C(=O)NCc2ccco2)cc1C` registered a z-score of -0.331.

`O=c1c2ccccc2nc(N/N=C/c2ccc(O)cc2)n1O` displayed a z-score of -0.0395.

For `COc1ccc(-c2c[n+]3c4n2CCCCC4=C(c2ccc(Br)cc2)C3)cc1`, the z-score is 1.54.

In turn, `S=C(NCCSCc1ccc(Cl)cc1Cl)Nc1ccccc1` registered a z-score of -0.181.

Consider `COCc1nnc(NC(=O)c2ccco2)s1`, for which the z-score was 0.76.

Consider `Cc1ccc(S(=O)(=O)N2Cc3ccccc3CC2C(=O)Nc2ccc3c(c2)OCO3)cc1` (configuration not stated), for which the z-score came to -0.0374.

Consider `O=c1c2cc(F)ccc2[nH]c(=S)n1CCCN1CCOCC1`, for which the z-score is 3.11 (active).

With `C=CCNC(=S)NNC(=O)COc1ccc(Cl)cc1Cl`, the z-score was 6.1 (active).

On to `CC(/C=N/n1c(C2CCCCC2)n[nH]c1=S)=C\c1ccccc1`, for which the z-score is 2.13.

`CN(C)c1ccc(/C=C/c2nnnn2-c2ccccc2)cc1` registered a z-score of -0.556.

Compound `O=C(Nc1ccc2c(c1)OCO2)N1CCN(C(=O)C2CCCO2)CC1` (configuration not stated) showed a z-score of 2.05.

As to `C1=CN2CCC1C(c1ccccc1)C2` (configuration not stated), the z-score is 2.05.

Regarding `Cc1ccc(C(=O)NC(=S)Nc2ccccc2C(F)(F)F)c(C)c1`, the z-score is 0.996.

As for `O=C(NC(=S)Nc1nc2c(s1)CSc1ccccc1-2)c1ccccc1`, the z-score came out at 0.384.

Compound `CCCC1Cc2c(sc(NC(=S)NC(=O)c3ccccc3)c2C#N)CO1` (configuration not stated) came in with a z-score of 0.489.

On to `Cc1ccc(OCC(=O)Nc2ccc(C)c(S(=O)(=O)N3CCCCC3)c2)c([N+](=O)[O-])n1`, for which the z-score is 6.89 (active).

`CCC1(C)Cc2c(sc3nc(SC)n(Cc4ccccc4)c(=O)c23)CO1` (configuration not stated) yielded a z-score of -0.216.

The compound `CCOCC(=O)Nc1nc(-c2ccccc2)c(CC)s1` came in with a z-score of -0.107.

The compound `Cc1ccc(C2N(c3ccc(F)cc3)C(=O)C3CCCN32)cc1` (configuration not stated) showed a z-score of 0.214.

`CC(C)CC(=O)NC(=S)Nc1ccc(Cl)cn1` yielded a z-score of 2.96.

In turn, `C=C(C)CNC(=S)N/N=C(\C)c1ccc(OC)cc1` registered a z-score of -1.56.

In turn, `N#C/C(=C\c1ccc(N2CCOCC2)c([N+](=O)[O-])c1)c1nc2ccccc2[nH]1` returned a z-score of 2.63.

As to `O=C(NC(=S)Nc1ccc(Cl)cn1)C(c1ccccc1)c1ccccc1`, the z-score is 0.284.

Take `O=C(NCc1ccc(F)cc1)c1cc(S(=O)(=O)N2CCOCC2)ccc1F`: the z-score worked out at 0.0221.

Compound `CCOC(=O)c1ccc(NC(=O)COC(=O)Cc2csc(-c3ccccc3)n2)cc1` came in with a z-score of -0.252.

`COc1ccc(S(=O)(=O)Nc2cccc(NC(C)=O)c2)cc1` came in with a z-score of 0.142.

Take `Cc1cc(C)c(S(C)(=O)=O)c(Oc2ccccc2C)n1`: the z-score turned out to be -0.0363.

Take `Cc1ccccc1C(=O)NC(=S)Nc1sc2c(c1C#N)CCCC2`: the z-score is 5.02 (active).

As for `COc1ccc2nc(NC3=NC(C(=O)Nc4ccc(C)cc4)CC(=O)N3)nc(C)c2c1` (configuration not stated), the z-score was -0.114.

`COc1cc(NC(=O)c2ccco2)ccc1NC(=O)C(C)C` showed a z-score of 0.332.

`C=CCn1c(SCC)nc(O)cc1=O`: the z-score was -0.0583.

In turn, `Cc1ccccc1C(=O)NNC(=O)Cc1ccccc1` came in with a z-score of -0.146.

`c1coc(Cn2c(SCc3nc4ccccc4[nH]3)nnc2-c2cccs2)c1` registered a z-score of -0.59.

Turning to `COc1ccc(S(=O)(=O)N2CCC(CN3C(=O)c4cccc5cccc(c45)C3=O)CC2)cc1`, the z-score came out at -0.138.
